This is a sample that favours compounds with a hit; in the whole collection about 0.67% have one here.
Rango release inh: inhibitors of RanGTP-induced Rango-importin beta complex dissociation | Biochemical FRET Rango-importin beta, RanGTP-induced dissociation | Potency, µM (series often up to 46.1 µM), for inactives: at the highest dose activity change, negative = inhibition | hit rate 0.071% among 340,000 | AID 540253 | O95149+P62826; also: % of control where 0% means no effect; nearly all actives have a fitted effect of over 45% in size
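Rango/importin beta premix (0.1/0.25 uM final), PBS + 1 mM DTT + 0.02% Tween-20 + 0.1% BSA; cpd 5 min RT; FRET pre-read; + RanGTP-RCC1 (0.6 uM Ran, 2 mM GTP, 0.2 uM RCC1); 45 min RT; FRET post-read, ex 430, em 486/530 nm.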
ASM inhibitor: blocks human secretory acid sphingomyelinase. P17405. placental ASM, HMU-PC fluorogenic substrate, 60 min. Potency, µM (titrated, usually from 57.5 µM), without a hit: top-dose activity change, negative = inhibition, hits mostly inhibitors. hit rate 0.006% among 340,000. AID 504937; active = well fitted inhibition curve with a large enough effect; inconclusive = small, poorly fitted or top-dose-only effect; inactive = no such curve, though single readings can be large or run the other way
Target sequence (P17405 47-631 limits assumed): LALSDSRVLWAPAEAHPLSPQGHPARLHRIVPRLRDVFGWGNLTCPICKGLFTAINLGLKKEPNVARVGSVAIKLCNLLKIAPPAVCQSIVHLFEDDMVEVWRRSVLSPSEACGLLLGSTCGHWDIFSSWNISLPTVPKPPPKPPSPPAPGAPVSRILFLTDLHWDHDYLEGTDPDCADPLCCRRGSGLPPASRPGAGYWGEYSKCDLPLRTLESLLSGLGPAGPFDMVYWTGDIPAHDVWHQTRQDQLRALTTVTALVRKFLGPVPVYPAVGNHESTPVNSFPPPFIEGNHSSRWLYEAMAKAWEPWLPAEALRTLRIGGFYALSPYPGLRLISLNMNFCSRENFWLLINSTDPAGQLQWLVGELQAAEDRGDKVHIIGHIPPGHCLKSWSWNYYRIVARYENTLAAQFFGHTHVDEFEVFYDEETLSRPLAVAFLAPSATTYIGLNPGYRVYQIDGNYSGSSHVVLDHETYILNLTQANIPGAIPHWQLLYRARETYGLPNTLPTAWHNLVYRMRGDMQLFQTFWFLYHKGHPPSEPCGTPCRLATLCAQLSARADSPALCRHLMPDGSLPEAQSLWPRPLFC
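HMU-PC0 cleavage (9 uM final) by human placental ASM, 60 min at 37 °C following 10 min compound exposure at RT; stopped at pH 10, fluorescence Ex 386/Em 447 nm.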
Rango-impB inh: inhibitors of Rango-importin beta complex formation. Potency, µM (top dose mostly 92.2 µM), inactives show at the highest dose inhibition of complex formation. Rango CFP/YFP FRET sensor + importin beta, 45 min. hit rate 0.031% among 340,000. Q14974;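 also: 0% = DMSO wells and 100% = buffer wells lacking importin beta; nearly all actives have a fitted effect of over 15% in size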
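Inhibition scored from the CFP 486 nm/YFP 530 nm FRET ratio 45 min after adding 0.125 microM importin beta to 50 nM Rango biosensor preincubated 5 min with compound (room temperature, PBS with DTT, Tween-20, BSA). No-importin wells as positive control.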
gsp antagonist: gsp mutant antagonism. gsp-mutant cells, cAMP HTRF, 30 min. Potency, µM (top dose mostly 76.9 µM), without a hit: at the top dose activity change, negative = inhibition, most hits filed as inhibitors. hit rate 0.4% among 340,000. AID 624288; calls by dose curve; cell line not stated here;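 also: intracellular cAMP measured with PDE inhibitor Ro 20-1724 present during compound exposure; % is scaled to controls: 0 for no effect and ±100 for the full control effect; nearly all actives have a fitted effect of over 65% in size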
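Measurement of cellular cAMP by homogeneous time-resolved fluorescence following a 30 min compound exposure at 37C. The PDE inhibitor […] was present throughout; the assay buffer was DPBS with 0.05% BSA and 0.005% Tween 20.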
gsp ag: agonists of gsp mutant (McCune-Albright syndrome). gsp mutant cells, cAMP HTRF, 30 min. Potency, µM (titrated, usually from 76.9 µM), without a hit: top-dose activation (cAMP increase), most hits filed as activators. hit rate 0.13% among 340,000. AID 624287; active = well fitted activation curve with a large enough effect; inconclusive = small, poorly fitted or top-dose-only effect, or another doubt; inactive = no such curve, though single readings can be large or run the other way; cell line not stated here;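 also: phosphodiesterase inhibitor Ro 20-1724 added with compounds to block cAMP breakdown; nearly all actives have a fitted effect of over 60% in size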
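Cells stably selected in G418 were plated at 2000/well, grown 16-24 hr, then given compounds in DMSO with the PDE inhibitor […] (300 uM solution added) for 30 min at 37C; cAMP was read by HTRF.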
The depositor's hits bear a star; i = inactive; ? = inconclusive; / = not tested or not shown; [ ] = dose if it differs, or a comment. Unless noted, calls follow the shape of the full dose curve. Potency is read from the fitted curve at half-maximal effect.

SMILES | Rango release inh | ASM inhibitor | Rango-impB inh | gsp antagonist | gsp ag
CSc1nc(N)nc(SCC(=O)Nc2ccc(Cl)cc2)c1C#N | 15% | -21% | 4% | ? | 4%
O=C(CSc1nnc(-c2ccncc2)n1Cc1ccco1)Nc1nc(-c2ccccc2)cs1 | 4% | 2% | 4% | 35µM* | -7%
O=C(O)c1cccc(Nc2nc(-c3ccc([N+](=O)[O-])cc3)nc3ccccc23)c1 | -6% | 0% | 1% | -13% | ?
CN(C)c1ccc(N/C=C/C(=O)C(C)(C)C)cc1 | -12% | 2% | 3% | 35µM* | -3%
COc1ccccc1NS(=O)(=O)c1cccc(-n2c(O)c(C=Nc3ccccc3C(=O)O)c3ccccc3c2=O)c1 | ? | 3% | ? | ? | 4%[15.4 µM]
CCN(CC)CCCNC(=S)N1CCN(c2nc(-c3ccccc3)cs2)CC1 | 9% | -1% | 7% | 14% | 6%
COc1cccc(/C=C(\C#N)c2nc3ccc(C)cc3[nH]2)c1OCC(=O)O | 16µM* | 14% | ? | -7% | 11%
Cc1ccc(C(=O)N/N=C\c2ccc([N+](=O)[O-])o2)cn1 | 23% | -5% | 1% | -5% | 8.9µM*
Cc1sc2ncnc(N3CCC(C(=O)Nc4ccc(OC(F)F)c(Cl)c4)CC3)c2c1C | -4% | -24% | 0% | 28µM* | -35%
COc1cccc(NC(=O)c2ccc(-c3ccc([N+](=O)[O-])cc3)o2)c1 | -11% | -11% | ? | -12% | -12%
O=S(=O)(c1ccc(Nc2ccc(-c3ccc4c(c3)OCCO4)nn2)cc1)N1CCCC1 | 2% | -6% | 1% | 2% | -74%
CCN(CC)C(=O)CSc1ccccc1N | 0% | 2% | 0% | 3% | -3%
COc1cc(CCC(=O)Nc2ccc(Br)c(C(F)(F)F)c2)cc(OC)c1OC | 2% | -11% | 0% | 28µM* | 0%[15.4 µM]
COc1ccc(/C=C2\Sc3ccc(C(=O)N4CCCC4)cc3N(C)C2=O)cc1OC | 12% | 2% | 0% | 0% | ?
Cc1ccc(C(=O)N/N=C\c2ccc(-c3ccc([N+](=O)[O-])cc3)o2)cn1 | ? | -2% | ? | -6% | 8%
COc1ccc(-c2cc(-c3nc4ccccn4c3NCc3ccccc3)ccc2OC)cc1 | 26µM* | 265% | ? | ? | /
Cc1nn(CCc2nn[nH]n2)c2nc(-c3ccc(C4CCCCC4)cc3)cc(C(F)(F)F)c12 | 0% | 38% | 4% | 11µM* | 15%[15.4 µM]
CC(=O)Nc1cc2c3c(c1)CC(=O)N3CCC2 | 7% | -2% | 1% | 50µM* | -6%
CC1OC(OC2C(CO)OC(OCC3OC(OC(=O)[C@@]45CCC(C)(C)C[C@@H]4C4=CC[C@@H]6[C@@]7(C)CCC(OC8OCC(O)C(O)C8OC8OC(C)C(O)C(O)C8O)[C@@](C)(CO)C7CC[C@@]6(C)[C@]4(C)CC5)C(O)C(O)C3O)C(O)C2O)C(O)C(O)C1O (stereo partly drawn) | -9% | -4% | 0% | 40µM* | /
Cc1noc(C)c1C(=O)Nc1nc(-c2ccc([N+](=O)[O-])cc2)cs1 | -2% | -3% | -3% | 28µM* | -58%
Cc1oc2c(c1C(=O)c1ccc(Cl)cc1)C(=O)C(=O)c1ccccc1-2 | 1% | -6% | -1% | 56µM* | -29%
CCCCN(C(=O)C1=NN(c2ccccc2)C(=O)CC1)c1c(N)n(CC(C)C)c(=O)[nH]c1=O | 2% | 17% | -1% | 6% | -15%
COc1ccc(S(=O)(=O)Nc2cccc(S(=O)(=O)N3CCCCCC3)c2)cc1 | -1% | -1% | -1% | -28% | -9%
O=C(c1ccc(Oc2ccccc2)cc1)C1CCCN(C(=O)c2cnccn2)C1 (stereo not drawn) | 1% | 3% | -4% | -16% | 2%[15.4 µM]
O=C(CN1CCN(Cc2ccccc2)CC1)Nc1cccc(Cl)c1 | ? | 5% | 1% | -5% | 7%[15.4 µM]
O=C1C=CC(=O)c2c(O)c(N3CCN(CCOCCO)CC3)c(Br)c(O)c21 | -16% | -2% | ? | 25µM* | ?
C#Cc1cccc(NC(=O)c2ccc3c(c2)C(=O)N(Cc2cccnc2)C3=O)c1 | 21% | -9% | -3% | 40µM* | 33%[15.4 µM]
CNC(=O)NC(=O)COC(=O)CCCSc1nc2ccccc2s1 | 7% | -1% | -1% | -10% | -24%

Screening results: PubChem, National Center for Advancing Translational Sciences (NCATS)
